In PubChem BioAssay AID1159580 (chemical genetic matrix, 2015):
Out of some 5,500 compounds screened, about 2,000 (36%) were called active. Inconclusive results (about 18%) are left out. No stated cut-off is given here; in the data, active means normalized growth mostly below about 0.91 (no sharp cut-off); inconclusive means no clear call, values can overlap the other calls; inactive means mostly above about 0.92. Some of the results follow.

Experiment: chemical genetic growth profiling, strain panel (AID 1159580);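 further: tested at 20 µM; growth read once vehicle control cultures reached saturation at 30 °C; 1 = growth at the plate median or of vehicle wells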
Settings: growth OD

Measured: normalized growth

CC(=O)Nc1ccc(O)cc1
active: S. cerevisiae deletion strains, locus YKL068W, stronger effect = lower value 0.936 | S. cerevisiae deletion strains, locus YNL298W, strain CLA4, stronger effect = lower value 0.897 | S. cerevisiae deletion strains, locus YPR141C, strain kar3, stronger effect = lower value 0.911
inactive: S. cerevisiae deletion strains, locus YJR075W, strain HOC1, stronger effect = lower value 1.06 | S. cerevisiae deletion strains, locus YKL009W, strain mrt4, stronger effect = lower value 0.952 | S. cerevisiae deletion strains, locus YKL085W, strain MDH1 (second series), stronger effect = lower value 0.943 | S. cerevisiae deletion strains, locus YKL085W, strain MDH1, stronger effect = lower value 0.943 | S. cerevisiae deletion strains, locus YKL160W, strain elf1, stronger effect = lower value 1.01 | S. cerevisiae deletion strains, locus YKR001C, strain vps1, stronger effect = lower value 0.982 | S. cerevisiae deletion strains, locus YKR026C, strain gcn3, stronger effect = lower value 1.02 | S. cerevisiae deletion strains, locus YKR091W, strain srl3, stronger effect = lower value 1.01 | S. cerevisiae deletion strains, locus YLL001W, strain dnm1, stronger effect = lower value 0.998 | S. cerevisiae deletion strains, locus YLL026W, stronger effect = lower value 1.02 | S. cerevisiae deletion strains, locus YLL041C, strain sdh2, stronger effect = lower value 1.01 | S. cerevisiae deletion strains, locus YLR027C, strain aat2, stronger effect = lower value 1.01 | S. cerevisiae deletion strains, locus YLR039C, strain RIC1, stronger effect = lower value 0.742 | S. cerevisiae deletion strains, locus YLR058C, strain SHM2, stronger effect = lower value 0.984 | S. cerevisiae deletion strains, locus YLR102C, strain apc9, stronger effect = lower value 0.986 | S. cerevisiae deletion strains, locus YLR113W, strain HOG1, stronger effect = lower value 0.974 | S. cerevisiae deletion strains, locus YLR221C, strain rsa3, stronger effect = lower value 0.989 | S. cerevisiae deletion strains, locus YLR258W, strain gsy2, stronger effect = lower value 1.02 | S. cerevisiae deletion strains, locus YLR262C, strain YPT6 (second series), stronger effect = lower value 1.04 | S. cerevisiae deletion strains, locus YLR262C, strain YPT6, stronger effect = lower value 0.772 | S. cerevisiae deletion strains, locus YLR268W, strain sec22, stronger effect = lower value 0.978 | S. cerevisiae deletion strains, locus YLR320W, strain mms22, stronger effect = lower value 1.01 | S. cerevisiae deletion strains, locus YLR330W, strain CHS5, stronger effect = lower value 0.986 | S. cerevisiae deletion strains, locus YLR342W, strain FKS1 (second series), stronger effect = lower value 1.05 | S. cerevisiae deletion strains, locus YLR342W, strain FKS1, stronger effect = lower value 1.03 | S. cerevisiae deletion strains, locus YLR357W, strain rsc2, stronger effect = lower value 1.02 | S. cerevisiae deletion strains, locus YLR370C, strain arc18, stronger effect = lower value 1.01 | S. cerevisiae deletion strains, locus YLR371W, strain rom2, stronger effect = lower value 0.999 | S. cerevisiae deletion strains, locus YLR384C, strain iki3, stronger effect = lower value 1.01 | S. cerevisiae deletion strains, locus YLR418C, strain cdc73, stronger effect = lower value 1.08 | S. cerevisiae deletion strains, locus YML016C, strain PPZ1, stronger effect = lower value 0.975 | S. cerevisiae deletion strains, locus YML032C, strain rad52, stronger effect = lower value 0.971 | S. cerevisiae deletion strains, locus YML120C, strain ndi1, stronger effect = lower value 1.02 | S. cerevisiae deletion strains, locus YML124C, strain tub3, stronger effect = lower value 0.972 | S. cerevisiae deletion strains, locus YMR058W, strain fet3, stronger effect = lower value 1.03 | S. cerevisiae deletion strains, locus YMR078C, strain ctf18, stronger effect = lower value 0.986 | S. cerevisiae deletion strains, locus YMR125W, strain sto1, stronger effect = lower value 1.01 | S. cerevisiae deletion strains, locus YMR129W, stronger effect = lower value 1.01 | S. cerevisiae deletion strains, locus YMR205C, strain PFK2, stronger effect = lower value 1.02 | S. cerevisiae deletion strains, locus YMR223W, strain ubp8, stronger effect = lower value 0.98 | S. cerevisiae deletion strains, locus YMR231W, strain pep5, stronger effect = lower value 1.03 | S. cerevisiae deletion strains, locus YMR307W, strain GAS1, stronger effect = lower value 0.876 | S. cerevisiae deletion strains, locus YNL067W, strain RPL9B, stronger effect = lower value 1.04 | S. cerevisiae deletion strains, locus YNL071W, strain lat1, stronger effect = lower value 1.02 | S. cerevisiae deletion strains, locus YNL153C, strain GIM3, stronger effect = lower value 0.998 | S. cerevisiae deletion strains, locus YNL183C, strain NPR1, stronger effect = lower value 0.955 | S. cerevisiae deletion strains, locus YNL209W, strain ssb2, stronger effect = lower value 1.02 | S. cerevisiae deletion strains, locus YNL233W, strain BNI4, stronger effect = lower value 1.03 | S. cerevisiae deletion strains, locus YNL248C, strain rpa49, stronger effect = lower value 0.998 | S. cerevisiae deletion strains, locus YNL250W, strain rad50, stronger effect = lower value 0.937 | S. cerevisiae deletion strains, locus YNL271C, strain bni1, stronger effect = lower value 0.936 | S. cerevisiae deletion strains, locus YNL307C, strain MCK1, stronger effect = lower value 1.01 | S. cerevisiae deletion strains, locus YNL322C, strain KRE1 (second series), stronger effect = lower value 1.02 | S. cerevisiae deletion strains, locus YNR049C, strain mso1, stronger effect = lower value 1.03 | S. cerevisiae deletion strains, locus YNR052C, strain pop2, stronger effect = lower value 0.974 | S. cerevisiae deletion strains, locus YOL006C, strain TOP1, stronger effect = lower value 1.14 | S. cerevisiae deletion strains, locus YOL012C, strain htz1 0.778 | S. cerevisiae deletion strains, locus YOL147C, strain pex11, stronger effect = lower value 0.98 | S. cerevisiae deletion strains, locus YOR001W, strain rrp6, stronger effect = lower value 1.01 | S. cerevisiae deletion strains, locus YOR061W, strain CKA2, stronger effect = lower value 0.972 | S. cerevisiae deletion strains, locus YOR069W, strain VPS5, stronger effect = lower value 0.984 | S. cerevisiae deletion strains, locus YOR070C, strain gyp1, stronger effect = lower value 1.01 | S. cerevisiae deletion strains, locus YOR080W, strain dia2, stronger effect = lower value 1.03 | S. cerevisiae deletion strains, locus YOR083W, strain WHI5, stronger effect = lower value 0.988 | S. cerevisiae deletion strains, locus YOR106W, strain vam3, stronger effect = lower value 1.01 | S. cerevisiae deletion strains, locus YOR136W, strain idh2, stronger effect = lower value 1.01 | S. cerevisiae deletion strains, locus YOR144C, strain elg1, stronger effect = lower value 0.968 | S. cerevisiae deletion strains, locus YOR184W, strain ser1, stronger effect = lower value 0.998 | S. cerevisiae deletion strains, locus YOR231W, strain MKK1, stronger effect = lower value 0.997 | S. cerevisiae deletion strains, locus YOR265W, strain rbl2, stronger effect = lower value 1.02 | S. cerevisiae deletion strains, locus YOR270C, strain vph1, stronger effect = lower value 1.02 | S. cerevisiae deletion strains, locus YOR290C, strain snf2, stronger effect = lower value 1 | S. cerevisiae deletion strains, locus YOR316C, strain cot1, stronger effect = lower value 0.982 | S. cerevisiae deletion strains, locus YPL051W, strain arl3, stronger effect = lower value 1.01 | S. cerevisiae deletion strains, locus YPL055C, strain LGE1, stronger effect = lower value 1 | S. cerevisiae deletion strains, locus YPL078C, strain atp4, stronger effect = lower value 1.01 | S. cerevisiae deletion strains, locus YPL106C, strain sse1, stronger effect = lower value 1.02 | S. cerevisiae deletion strains, locus YPL240C, strain hsp82, stronger effect = lower value 1.02 | S. cerevisiae deletion strains, locus YPL241C, strain CIN2, stronger effect = lower value 0.981 | S. cerevisiae deletion strains, locus YPL256C, strain CLN2, stronger effect = lower value 0.982 | S. cerevisiae deletion strains, locus YPR119W, strain clb2, stronger effect = lower value 0.973 | S. cerevisiae deletion strains, locus YPR163C, strain tif3, stronger effect = lower value 0.992 | S. cerevisiae deletion strains, locus YPR167C, strain met16, stronger effect = lower value 0.972 | S. cerevisiae deletion strains, strain wtn01, stronger effect = lower value 0.967 | S. cerevisiae strains, strain wild type, stronger effect = lower value 0.953
